Results: PubChem BioAssay (NCI)
This is part of a sample that, as a whole, favours compounds with a hit. Of some 83,000 tested, about 20% had one in any assay.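 Treatment: one concentration, 48 hours, 96-well format. Scoring: percent growth, with anything below 10 considered active.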 Values without a mark were called inactive. Active and inactive are the calls of the source.

What was measured:
Assay in all cases: NCI-60 one-dose screen, 48 h (100 = growth as untreated, 0 = no growth, -100 = all killed)
NCI-H23 lung = details: 10 µM unless noted
NCI-H226 lung = details: 10 µM unless noted
NCI-H322M lung = details: 10 µM unless noted
NCI-H460 lung = details: 10 µM unless noted
HOP-92 NSCLC = details: 10 µM
NCI-H522 lung = details: 10 µM
A549/ATCC NSCLC = details: 10 µM unless noted
786-0 renal = details: 10 µM unless noted
COLO 205 colon = details: 10 µM unless noted
DU-145 prostate = details: 10 µM unless noted
K-562 leukemia = details: 10 µM unless noted
MALME-3M melanoma = details: 10 µM unless noted
MDA-MB-231 breast = details: 10 µM unless noted
RXF 393 renal = details: 10 µM unless noted
SF-268 CNS = details: 10 µM unless noted
SF-295 CNS = details: 10 µM unless noted
SF-539 CNS = details: 10 µM unless noted
UACC-257 melanoma = details: 10 µM unless noted
M14 melanoma = details: 10 µM unless noted

| SMILES | growth (NCI-H23 lung) | growth (NCI-H226 lung) | growth (NCI-H322M lung) | growth (NCI-H460 lung) | growth (HOP-92 NSCLC) | growth (NCI-H522 lung) | growth (A549/ATCC NSCLC) | growth (786-0 renal) | growth (COLO 205 colon) | growth (DU-145 prostate) | growth (K-562 leukemia) | growth (MALME-3M melanoma) | growth (MDA-MB-231 breast) | growth (RXF 393 renal) | growth (SF-268 CNS) | growth (SF-295 CNS) | growth (SF-539 CNS) | growth (UACC-257 melanoma) | growth (M14 melanoma) |
| --- | --- | --- | --- | --- | --- | --- | --- | --- | --- | --- | --- | --- | --- | --- | --- | --- | --- | --- | --- |
| COc1cc2c(cc1OC)C(Cc1cc(OC)c(OC)cc1[N+](=O)[O-])=NCC2 | 67.5% | 88.7% | 94.9% | 64.8% | 48.5% | 82.6% | 90% | 87.6% | 94.9% | 101% | 69% | 101% | 82.6% | 90.8% | 90% | 42.9% | 80.6% | 102% | 60.1% |
| COc1ccc(OC)c(Cn2cc3c(c2)-c2oncc2CC3)c1 | 28.8% | 70.2% | 26% | 14.1% | 59.8% | 50.3% | 43.3% | 46% | 35.8% | 52% | 14.7% | – | 42% | 36.7% | 57.5% | -8.86% (active) | -7.35% (active) | 60.5% | 4.07% (active) |
| NC(N)=N/N=C/c1cccc(Br)c1 | 97.6% | 88.7% | 91.2% | 104% | 88.9% | 100% | 98.8% | 94.2% | 90.2% | 118% | 93.6% | 100% | 105% | 95.8% | – | 99.3% | 101% | 106% | 92.8% |
| O=C(/C=C/c1c[nH]c2ccccc12)c1cc2ccccc2o1 | 97.2% | 100% | 99.7% | 107% | 83.2% | 79.8% | 89.5% | 86.6% | 130% | 95.6% | 37.2% | – | 84.6% | 114% | 80.6% | 91% | 82.1% | 98.4% | 84.2% |
| COc1ccc(Cn2cc3c(c2-c2ccc(O)cc2)CCc2cnoc2-3)cc1 | 20.5% | 24.1% | 18.8% | 1.39% (active) | 93.1% | 35.7% | 32.3% | 28.9% | -17.6% (active) | 20.2% | 12% | – | 18% | 6.55% (active) | 45.5% | -24.6% (active) | -16.2% (active) | 70.8% | 9.96% (active) |
| O=C(Oc1ccccc1)c1ccccc1Cl | 104% | 106% | 104% | 103% | 90.1% | 121% | 99.9% | 101% | 104% | 114% | 107% | 101% | 111% | 110% | – | 110% | 94.2% | 102% | 102% |
| COc1ccc(C(=O)c2no[n+]([O-])c2C(=O)c2ccc(OC)cc2)cc1 | 89.6% | 41.7% | 83.8% | 89.8% | -73.5% (active) | -88.3% (active) | 94.8% | -98.7% (active) | -85.7% (active) | 81.1% | -100% (active) | -69.5% (active) | 57.4% | – | -38.5% (active) | 92.8% | 89.3% | 13.4% | – |
| [2H]c1nc(=Nc2cc(NC(=O)C=C)c(N(C)CCN(C)C)cc2OC)[nH]c(-c2cn(C([2H])([2H])[2H])c3ccccc23)c1[2H] | 60.3% | 75.2% | 2.1% (active) | 57.3% | 22.9% | 13.3% | 40.6% | 48.7% | 29.4% | 45% | -18.3% (active) | 8.26% (active) | 54% | 44.1% | 51.2% | 85.4% | 40.5% | -2.01% (active) | -52.7% (active) |
| COc1ccc2sc(-n3nc4nc5n(c(=O)c4c3N)-c3ccccc3Sc3ccccc3-5)nc2c1 | 79.2% | 81.4% | 75.4% | 84.9% | 74.1% | 75.6% | 68% | 91.2% | 64.7% | 99.7% | 47.9% | – | 47.5% | 93.8% | 86.8% | 65.8% | 104% | 89.6% | 77.1% |
| CC(C)OC(=O)c1ccc2n1CCCc1cnc(Nc3ccccc3)nc1-2 | 67% | 84.4% | 116% | 86.6% | 75.6% | 63.3% | 74.4% | 83.3% | 86% | 87.2% | 43.6% | 55.4% | 78% | 91.2% | 94.4% | 76.1% | 86.1% | 82.8% | 89.6% |
| Clc1ccc(N/N=C(\c2ccccc2)c2ccccn2)nc1 | 19.2% | 5.46% (active) | 16.3% | 1.31% (active) | 31.3% | 1.35% (active) | 3.53% (active) | 12.7% | 15.9% | 22.7% | 7.96% (active) | 20% | 37% | 24.6% | 10.5% | 1.66% (active) | -0.842% (active) | -7.64% (active) | -6.53% (active) |
| Cc1sc(NC(=O)c2ccc(C(C)(C)C)cc2)c(C(=O)O)c1C | 62.9% | 92.3% | 97.3% | 50.9% | 66.3% | 56.3% | 24.4% | 73.8% | 55.6% | 61.6% | 38.1% | 111% | 105% | 114% | 88.1% | 35.7% | 65.8% | 101% | 107% |
| CCCC(=O)NNc1[nH]c(-c2cc(OC)c(OC)c(OC)c2)cc1C(=O)OCC | 107% | 103% | 145% | 123% | 84.8% | 105% | 115% | 92.5% | 34.3% | 94.5% | 37.9% | – | 107% | 105% | 120% | 95.3% | 91.6% | 106% | – |
| COc1ccc(CN2C(=O)/C(=C\C(=O)c3ccc(OCCN4CCCCC4)cc3)c3ccccc32)cc1 | 74.5% | 89.6% | 91.4% | 94.7% | 39% | 26% | 96.4% | 37.4% | 76.7% | 66% | 2.32% (active) | – | 84.8% | 61.7% | 82.7% | 91.5% | 86.4% | 99% | 72.1% |
| CCOC(=O)C1CCCN1C(=O)C1(NC(C)=O)CCCC1 (stereo not given) | 100% | 104% | 91.3% | 98.2% | 84.7% | 107% | 101% | 102% | 105% | 103% | 110% | 96.7% | 121% | 110% | – | 104% | 95.8% | 102% | 95.2% |
| COc1ccc(C2=NN(C(=O)c3cc(-c4ccc(C)cc4)nc4ccccc34)C(c3cc(-c4ccccc4)nn3-c3ccccc3)C2)cc1 (stereo not given) | 90.4% | 83.4% | 84.6% | 74.5% | 86.6% | 82.9% | 89.1% | 95.6% | 106% | 91.2% | 84.1% | – | 99.1% | 95.2% | 77.1% | 86.7% | 105% | 96.8% | 83.4% |
| O=C(NCCNCCO)c1cc([N+](=O)[O-])cc([N+](=O)[O-])c1O | 103% | 97.7% | 103% | 104% | 93.9% | 91.9% | 100% | 104% | 110% | 99.3% | 102% | 107% | 109% | 109% | 102% | 101% | 106% | 103% | 102% |
